In the emibetuzumab library of Makowski et al. (2022):
The other results are listed elsewhere or left out. No count for the full screen is at hand.

B1: VH:VL chains; a variant is named by its letters at X, in order (parent)
chain 1: QVQLVQSGAEVKKPGASVKVSCKASGYTFTDYXMHWVRQAPGQGLEWMGXVNPNXXXTTYNQKFEGRVTMTTDTSTSTAYMELRSLRSDDTAVYYCARXNXLDXWGQGTTVTVSS
chain 2: DIQMTQSPSSLSASVGDRVTITCSVSSSVSSIYLHWYQQKPGKAPKLLIYSTSNLASGVPSRFSGSGSGTDFTLTISSLQPEDFATYYCQVYSGYPLTFGGGTKVEIK

Variants of: B1
Assay: yeast display scFab, FACS + sequencing
Conditions: with MET
In short: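 Antigen binding was called positive for sequences present in both antigen-positive samples and negative for those present only in the input. These calls came from deep sequencing, in two replicates, of round-3 sorted and input populations from a heavy-chain CDR mutant scFab yeast surface library. The library was first enriched twice magnetically on HGFR-Fc-coated Protein A beads and then by FACS, gating the top 50% antigen-positive cells after 3 h labelling at room temperature with 1 nM HGFR-Fc plus anti-Myc in PBSB with 1% milk.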

| Variant | antigen binding call |
| --- | --- |
| YAGEGDGA | no binding |
| VTTADDWV | no binding |
| YKGKGVGV | binds |
| YRGKGVGV | no binding |
| SKEGGVGV | no binding |
| YKGRGVVV | binds |
| YKERDVGV | no binding |
| YKGRGVGV | binds |
| DKGRSVGV | no binding |
| AARADDGS | no binding |
| SAAGGDGV chain 1 L45S | no binding |
| FTEEGAGD | no binding |
| FRRGGSVD | binds |
| FRRGGAVD | binds |
| FGRGGVGD | no binding |
| FTETGAGD | no binding |
| FRERGAGD | binds |
| FRRGGAGD | binds |
| FRERGAGY | no binding |
| VATGDFGV | no binding |
| SKGENALY | no binding |
| YETETALY | no binding |
| YKKTGDLY | no binding |

| Variant | antigen binding call |
| --- | --- |
| YKTGGALY | binds |
| YKAGGALY | binds |
| VKTGGDVY | no binding |
| AARADDAV | no binding |
| DATGGAGD | no binding |
| YRTGGAGD | binds |
| YRTGGAWD | binds |
| YRTGGSGD | binds |
| FATGGSGD | no binding |
| DREEGSGD | no binding |
| SETGGAGD | no binding |
| YRTGDSGD | binds |
| FTRTNFLS | no binding |
| VKEKGDVA | no binding |
| YRGRSSAA | binds |
| YKARGSAA | binds |
| YKRRGSAA | binds |
| YTRAGSAA | no binding |
| YRAKGSAA | binds |
| YAARGSAA | no binding |
| DAKTDDGV | no binding |
| DKEGGDGY | no binding |
| YTGRGSAA | binds |

| Variant | antigen binding call |
| --- | --- |
| YRARSSAA | binds |
| YGATSSLA | no binding |
| YTKRGSAA | no binding |
| YGAAGSAA | binds |
| YREKGSAA | binds |
| YGGGGVAA | no binding |
| AREKGSAA | no binding |
| AAEGGYAV | no binding |
| VKGASDWA | no binding |
| VTTKSDSA | no binding |
| VTTKSDGA | no binding |
| YTARGSAA | binds |
| YREKGAAA | binds |
| YRARGSAA | binds |
| YRARGSLA | binds |
| DTRGADAV | no binding |
| DEGAGDGF | no binding |
| YKTRGSAA | binds |
| YRARSSLA | binds |
| YKTRGFGA | no binding |
| FAARAFGV | no binding |
| SEEASDGA | no binding |
| YRAGGVVA | binds |

| Variant | antigen binding call |
| --- | --- |
| YRAGGYVA | binds |
| YRKGGFVA | no binding |
| YRAGGSVA | binds |
| YRAGGFVA | binds |
| YREGGFVA | no binding |
| DTGTGSSA | no binding |
| STTKSDGV | no binding |
| VAGTGDWA | no binding |
| YKKGGSLD | binds |
| YKGGGALD | binds |
| YKGKGALD | binds |
| FKGKGVGD | no binding |
| YKEEDSLD | no binding |
| YKGAGALD | no binding |
| FKGKGAGD | binds |
| DTTGSASD | no binding |
| VAGGDDWV | no binding |
| YKGKGSLD | binds |
| FKGRGALA | binds |
| FKGKGALD | binds |
| YRAGASAV | binds |
| YAGEASAV | no binding |
| YRAGSSAD | binds |

| Variant | antigen binding call |
| --- | --- |
| YRGAASAV | binds |
| VRAGADSV | no binding |
| YAEESSAD | no binding |
| SEARSSAD | no binding |
| YRARSSAD | binds |
| DAGEASAV | no binding |
| VRAGADAV | no binding |
| DAGTAFSS | no binding |
| VEREADWF | no binding |
| YREKDSAD | binds |
| YRAKGSAD | binds |
| YAEKDAGD | no binding |
| FREKDSAD | no binding |
| YRAGASAD | binds |
| YRARGSAD | binds |
| DTEEGDVA | no binding |
| DAKEGDAD | no binding |
| DTGEADAS | no binding |
| VRGKGAAD | binds |
| VRGKGAWD | binds |
| VKGKGAWD | binds |
| VAGKGAGD | no binding |
| VEGKGAGD | no binding |

| Variant | antigen binding call |
| --- | --- |
| VKGEAAWD | no binding |
| VRGKGAVD | binds |
| VAGKGVLD | no binding |
| YEKETVVA | no binding |
| YKGKSAWD | no binding |
| YKGKGAWD | binds |
| YRARSSGV | binds |
| DRAGDAGV | no binding |
| YRARSASV | binds |
| SEARSAGV | no binding |
| SEARSSGV | no binding |
| YRARSAGV | binds |
| STEGDAGA | no binding |
| DATRGAGY | no binding |
| VEKGGSGD | no binding |
| ARKGSSGD | no binding |
| YRKGDSLD | binds |
| YRKGSSGD | binds |
| YRKGDSGD | binds |
| VRKGSSGD | binds |
| VTGTGAAV | no binding |
